Consider 67 compounds from the antibiotic and cytotoxicity screens of Wong et al. (2023).

Each structure is given as a SMILES string. In all, about 39,000 compounds went through this assay and about 3,300 (8.5%) were called active. Only a selection was taken, and actives are over-represented in it overall.

For the experiment, the system named is HepG2. Briefly: cytotoxicity call (relative viability < 0.9). The note with it: 10 µM.
For the compound `C[C@@H]1CN([C@@H](C)CO)C(=O)CCCn2cc(nn2)CO[C@H]1CN(C)C(=O)Nc1ccnc(N2CCOCC2)c1`, the cytotoxicity call is “inactive”. Take `NCc1ccc(Br)s1`: the cytotoxicity call was “inactive”. With `C[C@H]1CN([C@@H](C)CO)C(=O)c2cc(NC(=O)Nc3ccc(C(F)(F)F)cc3)ccc2O[C@H]1CN(C)Cc1ccc(-c2ccccc2)cc1` the entry was “active”; with `C[C@H](CO)N1C[C@H](C)[C@H](CN(C)CC2CCCCC2)Oc2ccc(NC(=O)Nc3ccc(F)cc3)cc2CC1=O`, “active”; with `COc1ccc(S(=O)(=O)Nc2ccc3c(c2)C(=O)N([C@@H](C)CO)C[C@@H](C)[C@@H](CN(C)C(=O)Nc2c(C)noc2C)OCCCC[C@@H](C)O3)cc1`, “inactive”. With `Cc1ccc(S(=O)(=O)N(C)C[C@H]2OCCCC[C@H](C)Oc3ccc(NS(=O)(=O)c4ccc(F)cc4)cc3C(=O)N([C@H](C)CO)C[C@@H]2C)cc1` the entry was “inactive”; with `Cn1c(=O)c2c(nc(S(C)(=O)=O)n2C)n(C)c1=O`, “active”. In the case of `O=C(C[C@@H]1C[C@@H]2c3cc(NS(=O)(=O)c4ccc(F)cc4)ccc3O[C@@H]2[C@H](CO)O1)NCc1ccncc1`, the cytotoxicity call was “inactive”. With `Cc1noc(C)c1NC(=O)N(C)C[C@@H]1OCCCC[C@H](C)Oc2ccc(NC(=O)NC3CCCCC3)cc2C(=O)N([C@@H](C)CO)C[C@@H]1C` the entry was “inactive”. With `O=C(N[C@H](c1ccc(Cl)cc1)c1ccsc1)C1CCN(Cc2ccc(Oc3ccccc3)cc2)CC1` the entry was “inactive”; with `C[C@H](CO)N1C[C@H](C)[C@H](CN(C)S(C)(=O)=O)Oc2ccc(NS(C)(=O)=O)cc2CC1=O`, “inactive”; with `Cn1c(S(=O)(=O)CC(N)=O)nc2ccccc21`, “inactive”. With `Cc1ccc(S(=O)(=O)Nc2ccc3c(c2)C(=O)N([C@H](C)CO)C[C@@H](C)[C@H](CN(C)C(=O)C2CCCCC2)OCCCC[C@H](C)O3)cc1` the entry was “inactive”; with `C[C@@H]1CN([C@H](C)CO)C(=O)c2cccc(NC(=O)C3CCCCC3)c2O[C@@H]1CN(C)S(=O)(=O)c1cn(C)cn1`, “inactive”.

`Cc1cccnc1[C@@H](NC(=O)C1CCN(CCOc2ccc(Cl)cc2Cl)CC1)c1ccc(F)cc1`: the cytotoxicity call was “inactive”. With `Cc1ccc2nc(-c3ccco3)[nH]c2c1` the entry was “inactive”; with `COc1ccc2cc1Oc1ccc(cc1)CC1c3cc(c(OC)cc3CCN1C)Oc1c(OC)c(OC)cc3c1C(C2)N(C)CC3` (centres undefined), “inactive”. With `COc1ccc(NC(=O)N(C)C[C@H]2OCCCC[C@@H](C)Oc3ccc(NS(=O)(=O)c4ccc(C)cc4)cc3C(=O)N([C@@H](C)CO)C[C@@H]2C)cc1` the entry was “inactive”; with `CC(=O)N1CC2(CCN(CC(=O)N3CCOCC3)CC2)C[C@@H]1C(=O)O`, “inactive”. `C[C@H](CO)N1C[C@H](C)[C@H](CN(C)Cc2ccccc2)Oc2ccc(NC(=O)Cn3cnnn3)cc2C1=O`: the cytotoxicity call was “inactive”.

On to `COc1ccc(NC(=O)Nc2ccc3c(c2)CC(=O)N([C@H](C)CO)C[C@H](C)[C@@H](CN(C)Cc2ccc(Oc4ccccc4)cc2)O3)cc1`, for which the cytotoxicity call was “inactive”.

`COc1cc2c(cc1OC)CN(C(=O)[C@@H]1[C@H]3C(=O)O[C@H](c4ccccc4)[C@H](c4ccccc4)N3[C@H](c3ccc(OCCO)cc3)[C@@]13C(=O)Nc1ccc(C#CC4(O)CCCCCC4)cc13)CC2`: the cytotoxicity call was “active”.

`CS(=O)(=O)N1CCOC[C@@]2(C1)CN(S(=O)(=O)C1CC1)CCO2`: the cytotoxicity call was “inactive”.

Take `CO[C@@H]1[C@H](N(C)C(=O)c2ccccc2)C[C@H]2O[C@]1(C)n1c3ccccc3c3c4c(c5c6ccccc6n2c5c31)C(=O)NC4`: the cytotoxicity call is “active”. Consider `C[C@H]1CN([C@@H](C)CO)C(=O)c2cc(NS(=O)(=O)c3ccc(F)cc3)ccc2O[C@@H]1CN(C)S(=O)(=O)c1cn(C)cn1`, for which the cytotoxicity call was “inactive”. With `CC(C)c1ccccc1OC[C@@H](O)CN` the entry was “inactive”; with `C[C@H](CO)N1C[C@H](C)[C@@H](CN(C)S(C)(=O)=O)Oc2ccc(NC(=O)CCC(F)(F)F)cc2CC1=O`, “inactive”; with `COc1cc(C=CC(=O)C=C(O)C=Cc2ccc(O)c(OC)c2)ccc1O`, “active”.

Regarding `COc1ccc(S(=O)(=O)Nc2ccc3c(c2)CC(=O)N([C@H](C)CO)C[C@H](C)[C@H](CN(C)C)O3)cc1`, the cytotoxicity call was “inactive”. With `CC(C)(O)[C@@H]1CC[C@]2(CO)[C@@H](O)CC[C@](C)(O)[C@H]2[C@@H]1O[C@@H]1O[C@H](CO)[C@@H](O)[C@H](O)[C@H]1O` the entry was “inactive”; with `C[C@@H]1CCCCO[C@@H](CN(C)Cc2ccc(Cl)c(Cl)c2)[C@H](C)CN([C@@H](C)CO)C(=O)c2cc(NC(=O)Nc3cccc4ccccc34)ccc2O1`, “inactive”. With `O=C(Cn1cnnn1)NS(=O)(=O)c1ccccc1` the entry was “inactive”; with `CCNC(=O)C[C@@H]1CC[C@H]2[C@@H](COc3ccc(NS(=O)(=O)c4ccccc4C)cc3C(=O)N2C)O1`, “inactive”. With `COc1ccc(CN(C)C[C@H]2OCCCC[C@H](C)Oc3ccc(NS(=O)(=O)c4ccc(Cl)cc4)cc3C(=O)N([C@H](C)CO)C[C@@H]2C)cc1` the entry was “inactive”; with `C[C@@H]1CN([C@H](C)CO)C(=O)c2cccc(NC(=O)Nc3cccc4ccccc34)c2O[C@@H]1CN(C)S(=O)(=O)c1ccc(Cl)cc1`, “inactive”; with `COc1ccc(CN(C)C[C@H]2OCCCC[C@H](C)Oc3ccc(NC(=O)Nc4ccc(C(F)(F)F)cc4)cc3C(=O)N([C@H](C)CO)C[C@@H]2C)cc1`, “active”. Turning to `C[C@@H]1CN([C@H](C)CO)C(=O)c2cc(NC(=O)Nc3cccc4ccccc34)ccc2O[C@@H](C)CCCCO[C@H]1CN(C)Cc1ccc(Cl)c(Cl)c1`, the cytotoxicity call was “inactive”. With `COc1ccc(NC(=O)Nc2ccc3c(c2)C(=O)N([C@H](C)CO)C[C@@H](C)[C@H](CN(C)C(=O)Nc2ccccc2)OCCCC[C@@H](C)O3)cc1` the entry was “inactive”; with `C[C@@H]1CN([C@@H](C)CO)C(=O)c2cc(NC(=O)NC3CCCCC3)ccc2O[C@@H](C)CCCCO[C@H]1CN(C)Cc1ccccc1`, “inactive”; with `C[C@@H]1CN([C@@H](C)CO)S(=O)(=O)c2ccc(C#Cc3ccccc3F)cc2O[C@H]1CN(C)CC1CC1`, “inactive”. For `COc1ccc(CN(C)C[C@H]2OCCCC[C@H](C)Oc3ccc(NC(=O)Nc4ccccc4)cc3C(=O)N([C@@H](C)CO)C[C@@H]2C)cc1`, the cytotoxicity call was “inactive”. With `C[C@@H]1CCCCO[C@@H](CN(C)S(=O)(=O)c2cccs2)[C@H](C)CN([C@H](C)CO)C(=O)c2cc(NC(=O)Cc3ccccc3)ccc2O1` the entry was “active”; with `COc1ccc(NC(=O)Nc2cccc3c2O[C@@H](CN(C)Cc2ccc(Oc4ccccc4)cc2)[C@@H](C)CN([C@H](C)CO)C3=O)cc1`, “active”; with `Cc1ccc(S(=O)(=O)N(C)C[C@H]2Oc3ccc(NC(=O)NC(C)C)cc3C(=O)N([C@@H](C)CO)C[C@@H]2C)cc1`, “inactive”. With `C[C@@H]1CC=CC[C@H](c2cccc(Cl)c2)NC(=O)[C@@H](Cc2ccccc2)N(C)C(=O)c2ccccc2O1`, the cytotoxicity call is “inactive”. Turning to `CN1CCC(=C2c3ccccc3Sc3ccccc32)CC1.O=C(O)C=CC(=O)O`, the cytotoxicity call is “active”. With `COCCOC(=O)N1C(=O)[C@@]2(c3cc(C#CC4(O)CCCCCC4)ccc31)[C@H](c1ccc(OCCO)cc1)N1[C@H](c3ccccc3)[C@H](c3ccccc3)OC(=O)[C@H]1[C@@H]2C(=O)N1CCN(c2ncccn2)CC1` the entry was “inactive”; with `COc1ccc(S(=O)(=O)N(C)C[C@@H]2Oc3c(NC(=O)Nc4c(C)noc4C)cccc3C(=O)N([C@H](C)CO)C[C@@H]2C)cc1`, “inactive”; with `CC(C)NC(=O)N(C)C[C@@H]1Oc2ccc(NC(=O)NC3CCCCC3)cc2C(=O)N([C@@H](C)CO)C[C@@H]1C`, “inactive”. As for `C[C@H]1CN([C@@H](C)CO)S(=O)(=O)c2ccc(-c3cncnc3)cc2O[C@H]1CN(C)C(=O)Cc1ccccc1`, the cytotoxicity call is “inactive”.

With `O=C(Cn1cc([N+](=O)[O-])cn1)n1cccn1`, the cytotoxicity call is “inactive”. As for `CC(O)C(=O)Nc1c(I)c(C(=O)NC(CO)CO)c(I)c(C(=O)NC(CO)CO)c1I` (centres undefined), the cytotoxicity call was “inactive”. With `C[C@@H]1CCCCO[C@@H](CN(C)Cc2ccncc2)[C@H](C)CN([C@H](C)CO)C(=O)c2cc(NC(=O)Nc3ccccc3)ccc2O1` the entry was “inactive”; with `COc1ccc(S(=O)(=O)Nc2ccc3c(c2)C(=O)N([C@@H](C)CO)C[C@@H](C)[C@@H](CN(C)Cc2ccccc2)OCCCC[C@@H](C)O3)cc1`, “inactive”; with `CCC[C@@H](N[C@H]1CCS(=O)(=O)C1)C(=O)O`, “inactive”.

As to `C[C@@H]1CN([C@H](C)CO)C(=O)c2cc(NC(=O)C3CCCCC3)ccc2O[C@@H](C)CCCCO[C@H]1CN(C)C(=O)c1ccncc1`, the cytotoxicity call was “inactive”. For `Cc1cc(-c2cc[nH]n2)c(C)s1`, the cytotoxicity call is “inactive”.

Consider `COc1ccc2c3c([nH]c2c1)[C@@H](CO)N(C[C@]13CCN(CC1)C(=O)CN(C)C)S(=O)(=O)C`, for which the cytotoxicity call was “inactive”. With `C[C@H](CO)N1C[C@H](C)[C@@H](CN(C)C)Oc2ccc(NC(=O)Cc3cn(C)c4ccccc34)cc2CC1=O` the entry was “inactive”. As for `CC(CN(C)C)CN1c2ccccc2CCc2ccccc21.O=C(O)C=CC(=O)O` (centres undefined), the cytotoxicity call is “active”. As to `COc1ccc([Si](C)(C)[C@H]2[C@H](CC(=O)N(CCO)Cc3ccccc3)O[C@@]3(C(=O)N(C)c4c(Br)cc(C)cc43)[C@@H]2C)cc1`, the cytotoxicity call was “active”. Turning to `COc1cc(NC(=O)CCN2CCC(OC(=O)Nc3ccccc3-c3ccccc3)CC2)c(Cl)cc1CNC[C@H](O)c1ccc(O)c2nc(O)ccc12`, the cytotoxicity call is “active”. With `C[C@@H]1CCCCO[C@@H](CN(C)S(=O)(=O)c2ccccc2)[C@H](C)CN([C@H](C)CO)C(=O)c2cc(NC(=O)Nc3cccc4ccccc34)ccc2O1` the entry was “inactive”. With `C[C@@H]1CCCCO[C@@H](CN(C)Cc2ccncc2)[C@H](C)CN([C@H](C)CO)C(=O)c2cc(NC(=O)Nc3ccc(C(F)(F)F)cc3)ccc2O1` the entry was “active”; with `CO[C@H]1O[C@H](CO)[C@@H](OC(=O)Nc2ccccc2-c2ccccc2)[C@H](OC(=O)Nc2ccccc2)[C@@H]1OC(=O)Nc1ccccc1`, “active”. With `CS(=O)(=O)N1CCN(Cc2cc3nc(-c4cccc5n[nH]cc45)nc(N4CCOCC4)c3s2)CC1` the entry was “active”; with `O=c1c(O)c(-c2ccc(O)c(O)c2)oc2c(OC3OC(CO)C(O)C(O)C3O)c(O)cc(O)c12` (centres undefined), “inactive”.
